# Results from the supplement of paper PMC9177965.
# Several values for one entry are separate records, joined by “and”; a condition that tells them apart may be missing. Identical values can stand only once.
# System: HT29 RNF43 G659fs (RNF43 659mut, CRISPR-edited)
# Assay: cell viability activity relative to DMSO (negative = inhibition); higher = more viable cells (less growth inhibition)
# Conditions: 5 µM; 96 h
# Method: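 Broad Repurposing Library primary screen at a single dose of 5 uM. HT29 sg-Ctrl and HT29 RNF43 G659fs CRISPR-edited isogenic cells were seeded at 2500 cells/well in 384-well plates in duplicate and treated for 96 h. Viability was read by CellTiter-Glo and reported as % activity relative to DMSO, with MG132 as the positive control (negative = growth inhibition).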
row,SMILES,cell viability activity
1,COc1ccc(N(C)c2nc(C)nc3ccccc23)cc1,-59.2%
2,O=C(NOCCO)c1cc(CN2OCCCC2=O)c(F)c(F)c1Nc1ccc(I)cc1F,-76.5%
3,CC[C@@H](C(=O)[C@@H](C)[C@@H](O)[C@H](C)CCc1ccc(C)c(O)c1C(=O)O)[C@H]1O[C@](CC)([C@H]2CC[C@](O)(CC)[C@H](C)O2)C[C@@H]1C,-65.8%
4,Cn1cc(C2=C(c3cn(CCCSC(=N)N)c4ccccc34)C(=O)NC2=O)c2ccccc21,-81.3%
5,NS(=O)(=O)OC[C@@H]1C[C@@H](n2ccc3c(N[C@H]4CCc5ccccc54)ncnc32)C[C@@H]1O,-78%
6,CNC(=O)c1ccccc1Nc1cc(Nc2ccc(N3CCOCC3)cc2OC)ncc1C(F)(F)F,-64.6%
7,CC[C@H](C)[C@@H]([C@@H](CC(=O)N1CCC[C@H]1[C@H](OC)[C@@H](C)C(=O)N[C@@H](Cc1ccccc1)c1nccs1)OC)N(C)C(=O)[C@@H](NC(=O)[C@H](C(C)C)N(C)C)C(C)C,-55.7%
8,O=C(/C=C/c1ccc(CN(CCO)CCc2c[nH]c3ccccc23)cc1)NO,-95.4%
9,CCN(CC)c1ccc(C(=C2C=CC(=[N+](CC)CC)C=C2)c2ccccc2)cc1,-97.7%
10,c1cc(-c2cnn3cc(-c4ccc(N5CCNCC5)cc4)cnc23)c2cccnc2c1,-97.7%
11,CN(C)c1ccc(C(=O)NCCCCCCC(=O)NO)cc1,-84.4%
12,Cn1c(=O)c(F)c(Nc2ccc(I)cc2F)c2c(=O)n(C[C@@H](O)CO)cnc21,-86.8%
13,Cc1cc(Nc2cc(N3CCN(C)CC3)nc(Sc3ccc(NC(=O)C4CC4)cc3)n2)n[nH]1,-22.2%
14,COC(=O)Nc1ccc(-c2nc(N3CCOCC3)c3cnn(C4CCN(C(=O)OC)CC4)c3n2)cc1,-50%
15,COc1cc(Nc2c(C#N)cnc3cc(OCCCN4CCN(C)CC4)c(OC)cc23)c(Cl)cc1Cl,-96.5%
16,Cn1nccc1Nc1nccc(-c2ccn([C@H](CO)c3ccc(Cl)c(F)c3)c(=O)c2)n1,-54.6%
17,O=C(NC[C@H](O)CO)c1ccncc1Nc1ccc(I)cc1F,-83.4%
18,O=C(/C=C/c1ccc2ccccc2n1)c1ccncc1,-68.9%
19,CN(C)C/C=C/C(=O)Nc1cccc(C(=O)Nc2cccc(Nc3ncc(Cl)c(-c4c[nH]c5ccccc45)n3)c2)c1,-91.7%
20,CCCC[C@H](NC(C)=O)C(=O)N[C@H]1CC(=O)NCCCC[C@@H](C(=O)O)NC(=O)[C@H](Cc2c[nH]c3ccccc23)NC(=O)[C@H](CCCNC(=N)N)NC(=O)[C@@H](Cc2ccccc2)NC(=O)[C@H](Cc2c[nH]cn2)NC1=O,-42.1%
21,Cc1cc(NC(=O)NCCN2CCC(O)(Cc3ccccc3)CC2)c2ccccc2n1,-36.2%
22,CC(=O)O[C@H]1C(=O)[C@@]2(C)[C@H]([C@H](OC(=O)c3ccccc3)[C@]3(O)C[C@H](OC(=O)[C@H](O)[C@@H](NC(=O)c4ccccc4)c4ccccc4)C(C)=C1C3(C)C)[C@]1(OC(C)=O)CO[C@@H]1C[C@@H]2O,-58.4% and -50%
23,COC(=O)Nc1nc2ccc(SC(C)C)cc2[nH]1,-43.7%
24,Cc1ccc(C(=O)Nc2ccc(CN3CCN(C)CC3)c(C(F)(F)F)c2)cc1C#Cc1cnc2[nH]ncc2c1,-96.2%
25,CC[C@H](CC#N)OC(=O)N[C@@H](C)c1cccc(NC(=O)Nc2ccc(-c3cnco3)c(OC)c2)c1,-66.2%
26,NCCCCNCCCN,-26.8%
27,CC(C)C[C@@H](C=O)NC(=O)[C@H](CC(C)C)NC(=O)[C@H](CC(C)C)NC(=O)OCc1ccccc1,-96.9%
28,O=C(NOC[C@H](O)CO)c1ccc(F)c(F)c1Nc1ccc(I)cc1F,-81.1%
29,Cc1cc(O)c(-c2ccc([C@@H](C)CN)cc2)c2c1[nH]c(=O)c1sccc12,-92.6%
30,CC(=O)OC1CC2CCC1(C)C2(C)C (stereo not given),-28.1%
